Compound activity: PubChem BioAssay, Sanford-Burnham Center for Chemical Genomics
C8 TRAIL sens: sensitizes caspase-8 expressing cells to TRAIL; AID 624354; NB7+C8 cells + TRAIL, ATPlite viability luminescence; hit rate 1% among 360,000; inhibition (viability loss, TRAIL sensitization), % at 10 µM;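 active = compounds causing at least 50% loss of cell viability in the single-dose screen, relative to plate controls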
Peg3 promoter: reduces Peg3 promoter-driven luciferase expression in HeLa; hit rate 1.7% among 360,000; HeLa PEG-Prom luciferase reporter, luminescence, overnight; inhibition, % at 20 µM; AID 588405;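 active = inhibition of at least 50% at 20 µM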
HIF-2a block: blocks HIF-2a reporter activity | AID 624352 | inhibition, % at 18.8 µM | hit rate 0.72% among 360,000 | 786-0 RCC cells HIF-2a reporter, luciferase luminescence, overnight;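 active = inhibition of the luminescence signal of 40% or more relative to plate controls, in a single-dose primary screen at 18.75 µM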
PPC-1+TRAIL kill: PPC-1 cancer cell killing with TRAIL present | PPC-1 cells + TRAIL, ATPLite viability luminescence | cell killing (% activity), % at 4 µM or 5 µM | hit rate 0.41% among 220,000 | AID 1443;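 active = cell killing above 50% in the first pass at 4 µM, then a duplicate retest at 5 µM averaging 50% or more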;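 also: plate controls were cells with TRAIL plus DMSO for no effect and medium-only wells lacking cells for full effect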
CF NFkB block: inhibitors of cystic fibrosis induced NF-kB | hit rate 0.86% among 360,000 | inhibition, % at 5 µM | KKLEB NF-kB-GFP reporter, PAF-induced, GFP fluorescence overnight;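 active = at least 50% inhibition at 5 µM, scaled per plate between neutral and stimulator controls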;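 also: PAF is a Pseudomonas aeruginosa culture filtrate used as stimulus; plate controls were PAF-stimulated DMSO wells for no effect and unstimulated DMSO wells for full effect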
KKLEB cytotox: reduces viability of KKLEB cystic fibrosis airway cells; AID 602141; activity change (cytotoxicity), % at 5 µM; KKLEB CF airway cells viability, ATPlite luminescence, overnight; active compounds read low; cells stimulated with P. aeruginosa culture filtrate; hit rate 0.36% among 360,000;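 active = corrected activity change at or below -50% at 5 µM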
The depositor's hits bear a star; · = no result shown. Most compounds without a hit are left out; they make up all but 3.1% or so of the library.

SMILES	C8 TRAIL sens	Peg3 promoter	HIF-2a block	PPC-1+TRAIL kill	CF NFkB block	KKLEB cytotox
CC(=O)Nc1ccc(C(=O)N/N=C/c2cccnc2)cc1	4.7	-1.7	13.1	22.3	5.6	2.9
Cc1ccc(C(=O)NCCN2C3=NC[C@@H](Cc4ccccc4)N3C[C@H]2Cc2ccc(O)cc2)cc1Br	-0.7	79.0*	6.1	-5.9	-1.9	4.7
O=C1NC[C@H](Cc2ccccc2)N(C[C@@H]2CCCN2C[C@H](Cc2ccccc2)N2C[C@H](Cc3ccc(O)cc3)N(CCc3ccccc3)C(=O)C2=O)C1=O	16.9	·	-2.1	·	·	·
COc1cc2c(cc1NC(=O)CSc1ccccc1)oc1ccccc12	-4.5	-79.6	-136.4	5.0	0.3	-7.5
O=C(C(Br)=Cc1ccccc1)c1ccccc1	15.9	107.9*	85.5*	·	94.2*	-42.8
CCCNC(=O)C1(C)CCN(C(=O)c2ccc3sccc3c2)C1 (stereo not drawn)	-15.3	8.8	-1.3	·	-15.3	14.6
CCCCC[C@@H](C)N1C[C@H](COCc2ccccc2)Oc2cc(N3CC[C@@H](N(C)C)C3)ccc2S1(=O)=O	76.6*	·	-2.6	·	·	·
COc1ccccc1NC(=O)Nc1nc(C(N)CC(C)C)cs1 (stereo not drawn)	1.9	61.3*	5.5	·	-4.2	-3.6
O=S(=O)(Nc1cc2nc3ccccc3nc2n1Cc1ccccc1)c1ccc(Cl)cc1	-13.3	22.6	-6.4	16.1	51.8*	-10.5
CCN(CC)c1nc(C#N)nc(N(CC)CC)n1	-4.9	4.2	16.5	-13.9	11.6	-6.7
CC(C)CCCCCCNC(=S)Nc1ccc(S(=O)(=O)N2CCOCC2)cc1	8.2	61.6*	9.5	18.7	51.7*	-26.1
COc1ccc2nc(C)cc(SCC(=O)N/N=C/c3cccc4ccccc34)c2c1	17.4	60.1*	-6.7	8.6	45.4	-41.7
CC1CCN(CCC(=O)NN)CC1	-2.1	1.8	19.9	27.1	27.2	-15.8
CCOC(=O)CCCC(=O)Nc1ncnc2c1C(c1ccccc1)c1c(ccc3ccccc13)O2 (stereo not drawn)	5.9	36.2	25.0	·	-10.7	4.3
CCc1ccc(/C=C2/SC(=S)N(CCCC(=O)Nc3cccc(C(=O)O)c3)C2=O)cc1	1.0	-28.4	23.0	·	23.7	-17.9
CC(C)(C)OC(=O)C(C1NC(C(=O)O)C(C)(C)S1)N1C(=O)c2ccccc2C1=O (stereo not drawn)	-4.8	4.5	-5.1	·	-7.9	12.7
CCOc1ccc(C(=O)N/N=C/c2ccccc2[N+](=O)[O-])cc1	76.0*	-215.3	-215.4	51.7*	5.8	-11.1
COc1cccc(-c2nn(C)c3sc(C(=O)N4CCN(c5ccccn5)CC4)cc23)c1	22.6	56.5*	-6.6	21.1	6.0	-4.8
COc1ccc(C2CC(c3c(O)cc(C)oc3=O)=NCCS2)c(OC)c1 (stereo not drawn)	77.7*	-198.2	-215.1	19.9	33.3	-13.4
Cc1ccsc1/C=C1\CCc2ccccc2C1=O	78.8*	-114.1	-148.0	49.5	-23.7	-47.8
Cn1nc(C(F)(F)F)c(/C=N/OC(=O)c2ccccc2)c1Sc1ccc(Cl)cc1	1.7	20.9	8.3	6.7	30.6	-7.3
CC[C@]12c3[nH]c4ccc(Cl)cc4c3CCN1C(=O)[C@@H](CC(=O)NCc1cccc(C(F)(F)F)c1)C[C@@H]2C(=O)N1CCN(C(=O)C2CC2)CC1	15.0	52.4*	-3.3	·	-14.2	0.2
O=C(c1ccoc1)N1CCN(c2cc(-c3ccncc3)nc3cc(-c4cccc(Cl)c4)nn23)CC1	18.6	19.0	-4.9	·	19.5	-29.5
O=C1/C(=C/c2cccs2)SC(=S)N1CC(=O)N1CCCCC1CCO (stereo not drawn)	0.8	-0.7	-24.1	·	13.6	-0.9
O=C1C(Cl)=C(NCCc2ccccc2)C(=O)c2ccccc21	7.9	62.8*	-56.6	·	41.8	3.7
SMILES	C8 TRAIL sens	Peg3 promoter	HIF-2a block	PPC-1+TRAIL kill	CF NFkB block	KKLEB cytotox
CCc1noc(C)c1C(=O)Nc1cccc2ncccc12	-13.0	18.7	8.8	·	25.3	-21.6
COC(=O)c1ccc2nc(-c3ccco3)c(Cc3cccc(Cl)c3)n2c1	-5.7	·	-13.0	·	·	·
O=C(CSc1ncnc2sccc12)Nc1ccccc1	-1.7	-23.6	-59.7	5.5	-20.2	-1.7
COc1ccccc1C(=O)NNC(=O)c1cccc(O)c1	50.0*	-97.9	-89.4	·	-23.1	19.6
C[C@H](CO)N1C[C@H](C)[C@@H](CN(C)Cc2ccc(C(=O)O)cc2)OCc2cnnn2CCCC1=O	-1.8	-14.5	6.8	·	9.8	0.2
CCCCNC(=O)c1c(N)[nH]c(C(=O)c2ccccc2)c1-c1ccc(Cl)cc1	-16.0	·	-2.1	·	·	·
CCOC(=O)Cn1cc(C#N)c2ccccc21	-3.1	2.8	10.7	4.7	16.7	-13.6
O=C(NCc1ccccc1CN1CCCC1)c1ccc(S(=O)(=O)Nc2ccccc2)cc1	11.6	30.0	10.9	·	0.9	2.3
COc1ccc(CNS(=O)(=O)c2cc3c4c(c2)C(C)C(=O)N4CCC3)cc1 (stereo not drawn)	-21.4	0.5	9.6	·	-15.6	7.5
CCN(CC)C(=O)[C@H]1C[C@H](CC(=O)NCc2ccco2)C(=O)N2CCc3c([nH]c4cc(-c5ccco5)ccc34)[C@]12C	12.0	10.4	3.1	·	-4.2	6.7
O=C1NCCSC1c1ccccc1 (stereo not drawn)	8.4	-4.5	5.9	·	-0.3	-6.0
Oc1ccc(COCc2ccccc2)c2cccnc12	20.3	-56.1	-38.4	39.1	-2.6	-3.9
CN(C)c1ccc(C=c2c3cc(O)ccc3n3c2cc(-c2ccccc2)[n+]3C)cc1	50.5*	46.5	-72.7	·	-71.0	-8.3
O=C(N/N=C/c1ccccc1)c1ccc2c(c1)OCO2	56.2*	-105.9	-126.3	·	-9.6	5.2
COc1ccc(C(=O)Nc2nnc(SCC(=O)NC3CC3)s2)cc1	78.4*	-42.1	-35.5	·	9.2	-2.3
CN(C)CCCN(C(=O)CCc1ccccc1)c1nc2ccc(Br)cc2s1	13.0	106.4*	-2.6	33.9	23.8	-20.6
CCCCn1c(N)c(N(Cc2ccccc2OC)C(=O)C(C)C)c(=O)[nH]c1=O	-3.6	9.7	1.7	·	16.4	1.4
COC1=C(N)C(=O)c2nc(C)ccc2C1=O	91.0*	33.6	1.3	·	57.3*	2.8
Cc1cc(C)c(OCCCCNCc2ccccc2)c(Cl)c1	7.6	53.4*	20.0	12.5	5.9	-6.0
COc1cccc2c1C(=O)c1c(O)c3c(c(O)c1C2=O)C[C@@](O)(C(=O)CO)C[C@@H]3O[C@H]1C[C@H](N)[C@@H](O)[C@H](C)O1	57.2*	93.5*	3.5	·	70.4*	-54.3*
CC(C)CC(N)c1csc(NC(=O)Nc2ccccc2-c2ccccc2)n1 (stereo not drawn)	45.6	103.7*	2.5	·	2.1	-10.0
Cc1ccc(NC(=O)CN2C(=O)C(=O)N(C3CCCC3)C2=O)c(Cl)c1	-3.4	-3.5	7.5	·	-8.1	-1.6
